Compound activity deposited in PubChem by several laboratories.
In the library only some 1.2% were active in any assay of this set; here they are far more common.
SRC2 inh – inhibits human steroid receptor coactivator 2; Q15596; HEK293 GAL4-SRC2 luciferase reporter, luminescence; inhibition, % at 9 µM; actives 0.17% (n = 370,000); AID 651957;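 active = inhibition above the mean inhibition of all tested compounds plus 3 SD, set per campaign, cut at about 52% in these data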
SRC1 inh – inhibits human SRC1 coactivator; inhibition, % at 3.6 µM; HEK293 GAL4-SRC1 luciferase reporter, luminescence; Q15788; actives 0.12% (n = 360,000);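 active = inhibition above the campaign mean plus 3 SD, with each screening campaign given its own cutoff, cut at about 60% in these data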
NR5A2 inv ag – NR5A2 inverse agonism in reporter assay; O00482; actives 0.13% (n = 360,000); AID 602396; HEK293T StAR-luciferase reporter, LRH-1 transfected, 24 h; inhibition, % at 3.6 µM;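 active = inhibition above the mean inhibition of all tested compounds plus 3 SD, cut at about 73% in these data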
LMP1 NFkB inh – inhibitors of Epstein-Barr LMP1-induced NF-kappaB reporter; LMP1-induced NF-kappaB luciferase reporter cells, luminescence; inhibition, % at 12.5 µM; actives 0.69% (n = 350,000); in the data active = inhibition above about 41%; inconclusive = no clear call, values can overlap the other calls
SRC3 inh – human NCOA3 inhibition; Q9Y6Q9; HEK293 GAL4-SRC3 luciferase reporter, luminescence; inhibition, % at 3.6 µM; actives 0.17% (n = 360,000); AID 588352;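 active = inhibition above a per-campaign cutoff, the mean of all compounds plus 3 SD, cut at about 60% in these data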;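 note: higher means less SRC3-driven luciferase light from the GAL4 reporter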
Shn3 inh set2 – inhibitors of Schnurri-3 3'UTR reporter in osteoblasts; Clone20 osteoblast Shn3 3'UTR firefly luciferase, 24 h; inhibition, % at 12.5 µM; actives 0.52% (n = 360,000);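 active = mean inhibition of at least 75% with every replicate also reaching 75%; inconclusive = mean inhibition at least 75% but some replicate below; inactive = mean inhibition below 75%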
Large screens that a line does not name were inactive; ! = a repeat was not active.

CC[C@@H](CCCCCCCn1ccc2ccccc21)CCC(=O)N(c1ccccc1)c1ccccc1	none (no result: SRC1 inh, NR5A2 inv ag, LMP1 NFkB inh, SRC3 inh, Shn3 inh set2)
C[C@H](CO)N1C[C@H](C)[C@@H](CN(C)C(=O)NC2CCCCC2)OCc2cn(nn2)CCCC1=O	none (no result: SRC1 inh, NR5A2 inv ag, LMP1 NFkB inh, SRC3 inh, Shn3 inh set2)
CCOC(=O)N1CCC(n2c(=S)[nH]c3ccccc3c2=O)CC1	LMP1 NFkB inh 66
COc1ccc(N(C(=O)CCl)C(C(=O)NCCc2ccccc2)c2cccs2)cc1Cl (stereo unspecified)	SRC3 inh 76, Shn3 inh set2 inconclusive
S=C(NN=C1C2CC3CC(C2)CC1C3)Nc1ccccc1	LMP1 NFkB inh 65
COc1ccccc1NC(=O)OC1CCC12CCCCC2 (stereo unspecified)	none (no result: SRC1 inh, NR5A2 inv ag, LMP1 NFkB inh, SRC3 inh, Shn3 inh set2)
Nc1nc(=O)n(C2CC(O)C(CO)O2)cc1Cl (stereo unspecified)	none (no result: LMP1 NFkB inh)
Cc1noc(C)c1S(=O)(=O)N1CCCc2nc(-c3ccc(F)cc3)ccc21	none (no result: SRC1 inh, NR5A2 inv ag, LMP1 NFkB inh, SRC3 inh, Shn3 inh set2)
Oc1c(Br)cc(/C=N/Nc2ccc(Cl)nn2)cc1Br	none
Cc1onc(-c2ccccc2)c1C(=O)Nc1ncc([N+](=O)[O-])s1	none
CC(=O)Nc1ccc(S(=O)(=O)N2CCCC2)cc1	LMP1 NFkB inh 71
Cc1cc(C)cc(C(=O)NCCC(=O)NCc2cc(=O)n(C)c(=O)n2C)c1	LMP1 NFkB inh 55
CC(CNC1CCCCC1)OC(=O)c1ccccc1 (stereo unspecified)	LMP1 NFkB inh 62
COc1ccc(OCC(C)CN2CCC(C(O)(c3ccccc3)c3ccccc3)CC2)cc1 (stereo unspecified)	none (no result: SRC1 inh, NR5A2 inv ag, LMP1 NFkB inh, SRC3 inh, Shn3 inh set2)
CCCNC(=O)c1ccc2c(=O)c(O)c(-c3ccc(C)cc3)[nH]c2c1	none
O=C1[C@@H]2Cc3c([nH]c4ccccc34)C(c3ccc([N+](=O)[O-])cc3)N2C(=O)CN1C1CC1 (stereo partly specified)	SRC1 inh 75, SRC3 inh 69
O=[N+]([O-])c1ccc(S(=O)(=O)c2ccccc2)nc1	LMP1 NFkB inh 53, Shn3 inh set2 93
Cc1ccc(-n2c(-c3ccccc3)c[n+]3c2CCc2ccccc2-3)c(C)c1	SRC3 inh 71, Shn3 inh set2 inconclusive
Cc1ccc([N+](=O)[O-])cc1NC(=O)c1ccc2c(c1)OCO2	none
C=CCn1c(C)c(C(C)=O)c(N2CCN(C(c3ccccc3)c3ccccc3)CC2)nc1=S	LMP1 NFkB inh 55
Cc1csc(NC(=O)c2cccn2C)n1	none
COc1cccc(/C=N/Nc2ncnc3scc(-c4ccccc4)c23)c1O	SRC1 inh 85, NR5A2 inv ag 98, LMP1 NFkB inh 81, SRC3 inh 88, Shn3 inh set2 85
CC(C)(C)c1nnc(N/N=C/c2ccccc2)n(N)c1=O	none
Cc1cccnc1Nc1nc(-c2ccccc2)cs1	none
O=C(Nc1ccc(N2CCN(C(=O)c3ccc(Cl)cc3)CC2)cc1)c1ccc2c(c1)OCCO2	Shn3 inh set2 89
N#Cc1ccc(-c2ccc(OCC(=O)Nc3cccnc3)cc2)cc1	SRC2 inh 53, Shn3 inh set2 89
Cc1nc(C)c(C(=O)NCc2ccc(Cl)cc2)o1	none (no result: SRC2 inh)
O=C(OCCN1CCN(C2CN(Cc3cn(Cc4ccccc4F)nn3)S(=O)(=O)C2)CC1)c1cc2ccccc2o1 (stereo unspecified)	none (no result: SRC1 inh, NR5A2 inv ag, LMP1 NFkB inh, SRC3 inh, Shn3 inh set2)
Cc1ccc(S(=O)(=O)c2ccc([N+](=O)[O-])cn2)cc1	LMP1 NFkB inh 60, Shn3 inh set2 95
O=C(Cc1c[nH]c2ccccc12)Nc1ccc(Nc2cccnc2)c(-c2ccc(OC(F)(F)F)cc2)c1	none (no result: SRC1 inh, NR5A2 inv ag, LMP1 NFkB inh, SRC3 inh, Shn3 inh set2)
CCCCc1nnc(NC(=O)c2ccc(S(=O)(=O)N3CCOCC3)cc2)s1	none
S=C1Nc2ccccc2CS1	none
CC(C)(C)c1ccc(C(=O)Nc2sc3c(c2C(=O)O)CCC3)cc1	SRC2 inh 68, SRC1 inh 67, NR5A2 inv ag 84, SRC3 inh 77
CCN(c1ccccc1)S(=O)(=O)c1ccc(Cl)c(NC(=O)Nc2ccc(Cl)cc2C#N)c1	LMP1 NFkB inh 85
C[C@@H]1C[C@H]2[C@@H](Cc3ccccc3)C(=O)N3[C@H](c4ccccc4)[C@H](C)C[C@H]3[C@@H](Cc3ccccc3)C(=O)N2[C@@H]1c1ccccc1	none (no result: SRC1 inh, NR5A2 inv ag, LMP1 NFkB inh, SRC3 inh, Shn3 inh set2)
COc1ccc(N2Cc3cccc(C(=O)NC(C)CCc4ccco4)c3C2=O)cc1 (stereo unspecified)	LMP1 NFkB inh 47
CCN(C(=O)CSc1nnc(NCc2ccccc2)s1)C1CCS(=O)(=O)C1 (stereo unspecified)	none
COCCNC(=O)C1CCC(CNS(=O)(=O)c2ccccc2)CC1 (stereo unspecified)	LMP1 NFkB inh 56
CC(C)N1Cc2nnn(Cc3ccccc3)c2-c2cc(N3CCCC3)ccc2S1(=O)=O	none (no result: SRC1 inh, NR5A2 inv ag, LMP1 NFkB inh, SRC3 inh, Shn3 inh set2)
COc1cccc(N(C(=O)CCl)C(C(=O)NCCc2ccccc2)c2cccs2)c1 (stereo unspecified)	SRC2 inh 61, SRC3 inh 68
Cc1cc(N)nc(=O)n1C1CC(O)C(CO)O1 (stereo unspecified)	LMP1 NFkB inh 87
O=C(O)c1ccc(-n2cncn2)c([N+](=O)[O-])c1	LMP1 NFkB inh 49
Cc1c(N/N=C(\C#N)C(=O)c2ccccc2)c(=O)n(-c2ccccc2)n1C	Shn3 inh set2 89
CO/N=C(\Cn1ncc(N2CCCC2)c(Br)c1=O)c1ccc(Cl)cc1	none
O=C(Nc1nc(-c2ccccn2)cs1)c1ccc(Cl)s1	LMP1 NFkB inh 73, Shn3 inh set2 90
CCOc1ccc(NC(=O)CCCc2cc(-c3ccc(OCC)cc3)on2)cc1	none
O=C(/C=C/c1ccco1)Oc1cc(Br)cc(/C=N/NC(=O)c2ccccc2O)c1	LMP1 NFkB inh 61, Shn3 inh set2 94
Cc1ccc(-c2csc3ncnc(Sc4nnc(CN5CCCCCC5=O)o4)c23)cc1	LMP1 NFkB inh 42
C/C(=N\NC(=O)C1COc2ccccc2O1)c1cc2ccccc2o1 (stereo unspecified)	LMP1 NFkB inh 40
CC(C)OCCCNC(=O)C1CCC(CNS(=O)(=O)c2ccccc2)CC1 (stereo unspecified)	LMP1 NFkB inh 67
COc1ccc(OC)c(NC(=O)c2nc(S(=O)(=O)Cc3ccccc3)ncc2Cl)c1	Shn3 inh set2 97
OCC1CCCCN1CCNCc1cn[nH]c1-c1cccc2ccccc12 (stereo unspecified)	none
COc1ccc(CCNC(=O)c2nnn(-c3ccc4c(c3)OCCO4)c2N)cc1OC	SRC2 inh 55, LMP1 NFkB inh 50
C[n+]1c2cc(N)ccc2cc2ccc(N)cc21	NR5A2 inv ag 74!, LMP1 NFkB inh 72!, Shn3 inh set2 inconclusive
CCOc1ccc(-n2c(SCC(=O)Nc3ccc(S(=O)(=O)Nc4nccs4)cc3)nnc2-c2ccc(C(C)(C)C)cc2)cc1	none (no result: SRC1 inh, NR5A2 inv ag, LMP1 NFkB inh, SRC3 inh, Shn3 inh set2)
CCCN1CCS(=O)(=O)N(Cc2cn(Cc3ccc(F)cc3)nn2)C(C(=O)OC)C1 (stereo unspecified)	none (no result: SRC1 inh, NR5A2 inv ag, LMP1 NFkB inh, SRC3 inh, Shn3 inh set2)
COc1ccccc1/C=C1\CCCC2=C1Nc1nnnn1C2c1ccccc1OC (stereo unspecified)	Shn3 inh set2 91
